According to PubChem BioAssay:

Test: inhibition of PAO1 biofilm formation – strain PAO1, LB-PBS medium, absorbance 600 nm, primary screen (AID 1176)
Details: P. aeruginosa PAO1 growth/biofilm, A600, 12 h; higher = more signal
Further: test concentration not given here.

z-score, inactive:
COc1ccc(C(=O)Nc2cccc(CN3C(=O)[C@@]4(O[C@@H](CC(=O)N5CCC[C@H]5CO)[C@H]([Si](C)(C)c5ccc(OC)cc5)[C@H]4C)c4ccccc43)c2)cc1 1.03
CC(=O)c1ccc(C(O)C2C=CC3C(=O)N(c4ccccc4)C(=O)C3N2Nc2ccc(C(C)C)cc2)cc1 (stereo unspecified) 0.503
COc1ccccc1CN1C(=O)c2ccccc2[C@](Cc2ccccc2I)(C(=O)NCC(C)C)[C@@H]1c1ccc(CO)cc1 0.251
C=CCNC(=O)[C@H]1[C@@H]2C(=O)O[C@@H](c3ccccc3)[C@@H](c3ccccc3)N2[C@@H](c2ccc(OCCO)cc2)[C@]12C(=O)Nc1ccc(C#CC3(O)CCCCCC3)cc12 0.898
[N-]=[N+]=Nc1ccccc1C[C@@]1(C(=O)NCC(O)CO)N=C(c2ccc(OCCCO)cc2)O[C@@H]1c1ccccc1 (stereo partly specified) -0.456
CCOC(=O)c1cn(C[C@H](Cc2ccccc2)NC(=O)N[C@H](CO)CCc2oc(C(C)=O)c(C(=O)OC)c2C(=O)OC)nn1 -0.227
Cc1ccc(S[C@]2(C(=O)NCCCN(C)C)CC(=O)N(Cc3ccccc3C(F)(F)F)[C@@H]2c2ccc(CO)cc2I)cc1 -0.0065
COCCOC(=O)N1C(=O)[C@@]2(c3cc(C#CCNC(N)=O)ccc31)[C@H](C(=O)Nc1nc3ccccc3s1)[C@H]1C(=O)O[C@H](c3ccccc3)[C@H](c3ccccc3)N1[C@@H]2c1ccccc1OCCO 3.44
Cc1ccc(S[C@]2(C(=O)NC3CC3)CC(=O)N(C(C)C)[C@@H]2c2ccc(CO)cc2I)cc1 -0.227
COc1cc(CO)cc(I)c1O[C@H]1C=C(C(=O)NCCO)C[C@@H]2O[C@H]12 -0.0339
CC(=O)NCCCC[C@@H]1NC(=O)[C@H]2C[C@@H](C(=O)NCCCCCCNC(=O)CS)[C@@H](c3cccc(OCCO)c3)N2C1=O 0.339
C=CC[C@@]1(C(=O)OC)N=C(c2ccc(OCCCO)cc2)O[C@@H]1c1ccccc1N=[N+]=[N-] -0.043
CCC(CC)C(O)C1C=CC2C(=O)N(c3ccccc3)C(=O)C2N1Nc1ccccc1F (stereo unspecified) 0.67
CN1C(=O)C2C(C1=O)C1C=C(CCCO)C2C(C2CC2)N1Cc1cccc(OC(F)(F)F)c1 (stereo unspecified) 0.559
C=C(CCCC)C(=O)CC[C@H](OC(=O)c1ccccc1-c1ccccc1C(=O)O)c1ccc(OCCO)cc1 0.203
COC(=O)[C@@]1(Cc2ccc(F)cc2)[C@H]2c3cc(C(=O)N(C)C)n(C)c3C[C@H]2CN1C(=O)c1ccccc1 0.026
O=C(NC1CC1)[C@@H]1c2ccccc2C(=O)N(Cc2cc(C(F)(F)F)cc(C(F)(F)F)c2)[C@H]1c1ccc(CO)cc1 1.12
[N-]=[N+]=Nc1ccccc1[C@@H]1OC(c2ccc(OCCCO)cc2)=N[C@]1(CCS(=O)(=O)c1ccccc1)C(=O)NCC(O)CO (stereo partly specified) 0.317
CCCNC(=O)[C@@]1(Sc2ccc(C)cc2)CC(=O)N(Cc2ccccc2Cl)[C@@H]1c1ccc(CO)cc1I 0.034
COC(=O)[C@@]1(Cc2ccc(OC)cc2)[C@H]2c3cc(C(=O)N4CCCC4)n(CCn4cc([N+](=O)[O-])nc4C)c3C[C@H]2CN1C(=O)c1ccccc1 2.04
COCC(=C=CC[C@H](O)c1ccccc1OCCO)C[C@H](O)COCc1ccccc1 -0.566
C=CC1c2cc(O)c(OC)cc2CCN1C (stereo unspecified) -0.283
COc1ccc([Si](C)(C)[C@H]2[C@H](CC(=O)N3CCC[C@H]3CO)O[C@@]3(C(=O)N(Cc4ccc(N5CCCCC5=O)cc4)c4ccccc43)[C@@H]2C)cc1 -0.012
Cc1ccc(F)cc1S(=O)(=O)N[C@H]1CCN(Cc2ccc(OC(C)C)cc2)C1 -0.107
COC(=O)C(CC#Cc1ccc2c(c1)[C@]1(C(=O)N2)[C@H](c2ccccc2OCCO)N2[C@H](c3ccccc3)[C@H](c3ccccc3)OC(=O)[C@H]2[C@@H]1C(=O)N1CCc2cc(OC)c(OC)cc2C1)C(=O)OC 2.83

Test: growth modulation of vineyard yeast isolate – strain RM11-1a, OD600, basal, 24 h, primary screen (AID 1177);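 further: cultures grown under basal conditions with no added stressor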
Details: S. cerevisiae RM11-1a growth, OD600, 24 h; higher = more signal, called active from +8 up or from −8 down

z-score, inactive:
C=C(COC)/C(=C/C[C@H](OC(C)=O)c1ccccc1OCCO)c1cc(C(=O)OC)ccc1OC 0.0505
C=C(CCCC)/C(=C/C[C@H](OC(=O)c1ccncc1)c1cccc(OCCO)c1)c1cnc2ccccc2c1 -0.364
C=C(COC)C(=O)CC[C@@H](OC(C)=O)c1ccccc1OCCO -1.56
COc1ccc(C(O)C2C=CC3C(=O)N(c4ccccc4)C(=O)C3N2Nc2ccc(C#N)cc2)cc1OCc1ccccc1 (stereo unspecified) -0.396
CCOC(=O)C1=CC[C@@H](c2ccc(OC)cc2)N(S(=O)(=O)c2ccc(C)cc2)[C@H]1c1ccc(C)cc1 -0.187
C=C(CCCC)/C(=C/C[C@H](OC(C)=O)c1cccc(OCCO)c1)c1cnc2ccccc2c1 1.75
CC(=O)OCC1C2CC[C@H]3C(OCc4ccc(F)cc4C(F)(F)F)OC[C@]4(C)[C@H]3C2=C(CN4C(=O)OC(C)(C)C)[C@H](C)C1COC(C)=O (stereo partly specified) 1.93
CC(C)(C)OC(=O)CC[C@]1(C(=O)NCC(O)CO)N=C(c2ccc(OCCCO)cc2)O[C@H]1c1ccccc1N=[N+]=[N-] (stereo partly specified) -0.134
COC(=O)[C@@]1(Cc2ccc(F)cc2)[C@H]2c3cc(C(=O)N(C)C)n(CCc4ccc(O)c(O)c4)c3C[C@H]2CN1C(=O)c1ccccc1 0.232
CC[C@@H]1C=C(C(=O)O)[C@H](c2ccc(OC)cc2)N1S(=O)(=O)c1ccc(C)cc1 -0.391
COC(=O)[C@@]1(Cc2ccccc2)N=C(c2ccc(OCCCO)cc2)O[C@H]1c1ccccc1CN=[N+]=[N-] 2.85
COc1ccc(C(=O)Nc2cccc(CN3C(=O)[C@@]4(O[C@@H](CC(=O)N5CCC[C@H]5CO)[C@H]([Si](C)(C)c5ccc(OC)cc5)[C@H]4C)c4ccccc43)c2)cc1 0.844
CC(=O)c1ccc(C(O)C2C=CC3C(=O)N(c4ccccc4)C(=O)C3N2Nc2ccc(C(C)C)cc2)cc1 (stereo unspecified) 0.677
COc1ccccc1CN1C(=O)c2ccccc2[C@](Cc2ccccc2I)(C(=O)NCC(C)C)[C@@H]1c1ccc(CO)cc1 -0.337
C=CCNC(=O)[C@H]1[C@@H]2C(=O)O[C@@H](c3ccccc3)[C@@H](c3ccccc3)N2[C@@H](c2ccc(OCCO)cc2)[C@]12C(=O)Nc1ccc(C#CC3(O)CCCCCC3)cc12 2.62
[N-]=[N+]=Nc1ccccc1C[C@@]1(C(=O)NCC(O)CO)N=C(c2ccc(OCCCO)cc2)O[C@@H]1c1ccccc1 (stereo partly specified) 0.302
CCOC(=O)c1cn(C[C@H](Cc2ccccc2)NC(=O)N[C@H](CO)CCc2oc(C(C)=O)c(C(=O)OC)c2C(=O)OC)nn1 -0.669
Cc1ccc(S[C@]2(C(=O)NCCCN(C)C)CC(=O)N(Cc3ccccc3C(F)(F)F)[C@@H]2c2ccc(CO)cc2I)cc1 -1.55
COCCOC(=O)N1C(=O)[C@@]2(c3cc(C#CCNC(N)=O)ccc31)[C@H](C(=O)Nc1nc3ccccc3s1)[C@H]1C(=O)O[C@H](c3ccccc3)[C@H](c3ccccc3)N1[C@@H]2c1ccccc1OCCO 2.32
Cc1ccc(S[C@]2(C(=O)NC3CC3)CC(=O)N(C(C)C)[C@@H]2c2ccc(CO)cc2I)cc1 -2.02
COc1cc(CO)cc(I)c1O[C@H]1C=C(C(=O)NCCO)C[C@@H]2O[C@H]12 1.69
CC(=O)NCCCC[C@@H]1NC(=O)[C@H]2C[C@@H](C(=O)NCCCCCCNC(=O)CS)[C@@H](c3cccc(OCCO)c3)N2C1=O 1.05
C=CC[C@@]1(C(=O)OC)N=C(c2ccc(OCCCO)cc2)O[C@@H]1c1ccccc1N=[N+]=[N-] 1.72
CCC(CC)C(O)C1C=CC2C(=O)N(c3ccccc3)C(=O)C2N1Nc1ccccc1F (stereo unspecified) -0.0886
CN1C(=O)C2C(C1=O)C1C=C(CCCO)C2C(C2CC2)N1Cc1cccc(OC(F)(F)F)c1 (stereo unspecified) 0.132
C=C(CCCC)C(=O)CC[C@H](OC(=O)c1ccccc1-c1ccccc1C(=O)O)c1ccc(OCCO)cc1 0.152
COC(=O)[C@@]1(Cc2ccc(F)cc2)[C@H]2c3cc(C(=O)N(C)C)n(C)c3C[C@H]2CN1C(=O)c1ccccc1 0.626
O=C(NC1CC1)[C@@H]1c2ccccc2C(=O)N(Cc2cc(C(F)(F)F)cc(C(F)(F)F)c2)[C@H]1c1ccc(CO)cc1 -0.44
[N-]=[N+]=Nc1ccccc1[C@@H]1OC(c2ccc(OCCCO)cc2)=N[C@]1(CCS(=O)(=O)c1ccccc1)C(=O)NCC(O)CO (stereo partly specified) 0.777
CCCNC(=O)[C@@]1(Sc2ccc(C)cc2)CC(=O)N(Cc2ccccc2Cl)[C@@H]1c1ccc(CO)cc1I -0.641
COC(=O)[C@@]1(Cc2ccc(OC)cc2)[C@H]2c3cc(C(=O)N4CCCC4)n(CCn4cc([N+](=O)[O-])nc4C)c3C[C@H]2CN1C(=O)c1ccccc1 -0.123
COCC(=C=CC[C@H](O)c1ccccc1OCCO)C[C@H](O)COCc1ccccc1 -0.482
C=CC1c2cc(O)c(OC)cc2CCN1C (stereo unspecified) -0.071
COc1ccc([Si](C)(C)[C@H]2[C@H](CC(=O)N3CCC[C@H]3CO)O[C@@]3(C(=O)N(Cc4ccc(N5CCCCC5=O)cc4)c4ccccc43)[C@@H]2C)cc1 1.57
Cc1ccc(F)cc1S(=O)(=O)N[C@H]1CCN(Cc2ccc(OC(C)C)cc2)C1 0.297
COC(=O)C(CC#Cc1ccc2c(c1)[C@]1(C(=O)N2)[C@H](c2ccccc2OCCO)N2[C@H](c3ccccc3)[C@H](c3ccccc3)OC(=O)[C@H]2[C@@H]1C(=O)N1CCc2cc(OC)c(OC)cc2C1)C(=O)OC 1.79
